JMJD2A Tudor = blocks the human JMJD2A Tudor domain | O75164 | AlphaScreen JMJD2A-Tudor / H3K4me3 peptide binding | Potency, µM (doses to about 114 µM), inactives show top-dose activity change, negative = inhibition, usual class: inhibitors | 4.4% of 390,000 active | AID 504339; further: on the % scale 0 is the no-effect control and ±100 the full control effect; nearly all actives have a fitted effect of over 50% in size
HP1b binding inh = inhibitors of HP1-beta chromodomain binding to methylated histone tails; AID 540317; 0.56% of 390,000 active; Potency, µM (series often up to 114 µM), inactives show at the top dose activity change, negative = inhibition, hits mostly inhibitors; P83916; AlphaScreen HP1-beta / biotin-H3K9me3 peptide binding; further: nearly all actives have a fitted effect of over 70% in size
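HP1-beta protein (50 nM final) preincubated 30 min at room temperature with biotinylated H3(1-18)K9me3 peptide (50 nM) in PBS pH 7.4, 0.01% Tween-20, then compound added for 30 min. AlphaScreen streptavidin donor/nickel chelate acceptor beads (10 ug/mL final), 30 min dark, luminescence read.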
G9a inh = G9a (human) methyltransferase inhibition. 8.8% of 350,000 active. Potency, µM (titrated, usually from 102 µM), for the others: top-dose activity, negative = inhibition, actives largely listed as inhibitors. G9a H3K9 monomethylation, AlphaScreen, 2 h. Q96KQ7; further: on the % scale 0 is the no-effect control and ±100 the full control effect; nearly all actives have a fitted effect of over 75% in size
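AlphaScreen read-out: biotin-H3K9 peptide (500 nM) methylation by 20 nM enzyme with 20 uM SAM, 2 h at room temperature after 15 min compound preincubation; anti-monomethyl H3K9 antibody plus donor/acceptor beads, 10 min dark.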
L3MBTL1 block = inhibitors of human L3MBTL1 | Q9Y468 | AlphaScreen L3MBTL1–H3K9me1 peptide binding | Potency, µM (highest dose often 57.1 µM), inactives show at the highest dose activity, negative = inhibition, usual class: inhibitors | 0.66% of 230,000 active | AID 485360; further: on the % scale 0 is the no-effect control and ±100 the full control effect; nearly all actives have a fitted effect of over 60% in size
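L3MBTL1 50 nM + b-AHA-H3(1-15)K9me1 75 nM, 30 min RT; compound added, 30 min RT; streptavidin donor/Ni-chelate acceptor beads 10 ug/mL each final, 30 min RT dark; AlphaScreen read.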
Sfp inh = inhibitors of Bacillus subtilis Sfp phosphopantetheinyl transferase | Q9F4F7 | Biochemical Sfp PPTase activity, qHTS | 3.5% of 310,000 active | Potency, µM, for the others: largest response in the series, negative = inhibition, hits mostly inhibitors;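 further: the enzyme is Sfp with the accession as filed and its product quenches rhodamine fluorescence; 0% = enzyme reaction without inhibitor and -100% = no enzyme wells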
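Buffer: 50 mM Hepes-Na pH 7.6, 10 mM MgCl2, 0.01% Nonidet P-40, 0.01% BSA. Enzyme 15 nM, pre-exposed to compound 15 min; substrates then added and fluorescence change tracked over 30 min.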
BAZ2B inh = blocks human BAZ2B; Q9UIF8; AlphaScreen BAZ2B-H3K14Ac peptide displacement; Potency, µM (titrated, usually from 114 µM), without a hit: at the highest dose activity change, negative = inhibition, most hits filed as inhibitors; 4.4% of 360,000 active; AID 504333; further: on the % scale 0 is the no-effect control and ±100 the full control effect; nearly all actives have a fitted effect of over 60% in size
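AlphaScreen displacement: compounds (up to 110uM) incubated 30 min at room temperature with a preformed 50 nM BAZ2B/50 nM biotinylated H3K14Ac peptide complex in PBS pH 7.4 with Tween-20. Donor and acceptor beads at 10 ug/mL final added, 20 min light-protected before reading.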
Numbers without * were called inactive; ? = inconclusive; · = no result given; [ ] = dose if it differs, or a comment. In the library only some 12% were active in any assay of this set; here they are far more common. The call rests on the fitted dose curve; in most records, active means well fitted curve in the direction sought with a large enough effect; inconclusive means small, poorly fitted or top-dose-only effect, or another doubt; inactive means no such curve, though single readings can be large; an effect the other way counts as inactive or inconclusive. Potency means the concentration at half of the fitted maximal effect.

SMILES	JMJD2A Tudor	HP1b binding inh	G9a inh	L3MBTL1 block	Sfp inh	BAZ2B inh
Cc1ccccc1-c1nnc(SCC(=O)N(CC(C)C)c2c(N)n(CC(C)C)c(=O)[nH]c2=O)n1C	15%	24%	50µM*	0%	14%	-7%
O=C(Cn1cncn1)c1ccc(Cl)cc1	-10%	62%	-19%	·	17%	-10%
CC1CCN(CCCCOc2ccc(C(=O)c3ccccc3)cc2)CC1	-21%[11.4 µM]	-1%	35µM*	·	-23%	-14%
N#CC1=C(N)OC2=C(C(=O)CCC2)C1c1ccccc1 (configuration not stated)	-19%	14%	9%[59 µM]	-2%	15%	·
CCN1CCN(CCNC(=O)c2ccc(/C=C3/Sc4ccccc4N(Cc4ccccc4C)C3=O)cc2)CC1	-35%[11.4 µM]	-19%	?	·	40µM*	?
COc1cc(-c2cc(OC)c3c(C)oc(C)c3c(=O)c2)ccc1OC(=O)c1cccc(Cl)c1	?	2%	-53%[59 µM]	·	·	79µM*
Cc1ccc(C)c(-n2c(-c3ccco3)n[nH]c2=S)c1	8.9µM*	-23%	·	·	·	·
CCC(=O)NC(=S)NNC(=O)c1ccccc1[N+](=O)[O-]	-9%	38%	3.2µM*	12%	10µM*	?
Cc1cc(/C=C2/C(=N)N3C(=NC2=O)SN=C3S(C)(=O)=O)c(C)n1-c1ccccc1F	?	-12%	50µM*	·	-4%	45µM*
CCOc1ccc(Nc2oc(-c3ccco3)nc2C#N)cc1	-22%	-3%	-43%[59 µM]	-7%	-3%	-37%
Cc1ccc(NC(=O)CC(NCC2CCCO2)C(=O)O)cc1C (configuration not stated)	-13%	12%	2.2µM*	·	-18%	-30%
CC[C@H](C)N	·	·	·	·	7%	·
O=[N+]([O-])c1cc([N+](=O)[O-])c2cccnc2c1Oc1ccccc1O	22µM*	71µM*	3.2µM*	?	45µM*	28µM*
O=C(CSc1nc2c(c(=O)[nH]1)CCC2)Nc1ccccc1F	-33%	3%	-43%[59 µM]	·	·	?
Cc1ccccc1C(=O)NC(=S)NCC(=O)c1ccccc1	0%	5%	-5%	-3%	-3%	8%
CCn1cc(C(=O)OCC(=O)Nc2cccc(Cl)c2C)c(=O)c2ccc(C)nc21	-13%	10%	-45%[59 µM]	·	·	2%
O=C(c1cccs1)N1CCN(CCCc2ccccc2)CC1	3.2µM*	45µM*	32µM*	·	-17%	79µM*
Fc1ccccc1-c1n[nH]c(=S)n1CC1CCCO1 (configuration not stated)	-11%	44%	27%[12.7 µM]	12%	1%	-12%
O=C(Nc1ccc(F)cc1)N1CCOCC1	6%	26%	15%[2.33 µM]	·	8%	7%
CCN1/C(=C/c2ccc3ccccc3[n+]2CCCS(=O)(=O)[O-])C=Cc2cc(C)ccc21	-11%	-15%	10µM*	·	-21%	45µM*
CN(C)CC(C)(C)CNS(=O)(=O)c1cccc(Cl)c1Cl	50µM*	26%	8.9µM*	·	4%	11%
Cc1c(C(=O)c2ccc(F)cc2F)c2ccccn2c1CCC#N	-14%	22%[57 µM]	8.9µM*	·	?	18µM*
Cc1ccc(C(C)C)c(OCCCn2c(=O)oc3ccc(C)cc32)c1	63%	136%	108%[59 µM]	·	·	42%
O=c1c(=O)n(-c2ccc(F)c(F)c2)ccn1Cc1ccc(F)cc1Cl	-27%	9%	-28%[59 µM]	·	·	-14%
O=[N+]([O-])c1ccc(O)c(Nc2c([N+](=O)[O-])ccc3nonc23)c1	?	-24%[57 µM]	50µM*	·	-9%	50µM*
Cc1cccc(C)c1NC(=S)NC(C)(C)CO	-3%	86%	?	-4%	10%	18%
Cc1ccc(NC(=O)Cn2c(=O)n(CCC(=O)N3CCc4ccccc4C3)c(=O)c3ccccc32)cc1	-11%	9%	-5%[59 µM]	·	·	4%

Source: PubChem
